# BAZ2B block: BAZ2B (human) inhibition. Q9UIF8. AlphaScreen BAZ2B-H3K14Ac peptide displacement. Potency, µM (titrated, usually from 114 µM), for the others: at the highest dose activity change, negative = inhibition, usual class: inhibitors. hit rate 4.4% among 360,000. AID 504333; further: on the % scale 0 is the no-effect control and ±100 the full control effect; nearly all actives have a fitted effect of over 60% in size
# Target sequence (Q9UIF8 whole entry, looked up): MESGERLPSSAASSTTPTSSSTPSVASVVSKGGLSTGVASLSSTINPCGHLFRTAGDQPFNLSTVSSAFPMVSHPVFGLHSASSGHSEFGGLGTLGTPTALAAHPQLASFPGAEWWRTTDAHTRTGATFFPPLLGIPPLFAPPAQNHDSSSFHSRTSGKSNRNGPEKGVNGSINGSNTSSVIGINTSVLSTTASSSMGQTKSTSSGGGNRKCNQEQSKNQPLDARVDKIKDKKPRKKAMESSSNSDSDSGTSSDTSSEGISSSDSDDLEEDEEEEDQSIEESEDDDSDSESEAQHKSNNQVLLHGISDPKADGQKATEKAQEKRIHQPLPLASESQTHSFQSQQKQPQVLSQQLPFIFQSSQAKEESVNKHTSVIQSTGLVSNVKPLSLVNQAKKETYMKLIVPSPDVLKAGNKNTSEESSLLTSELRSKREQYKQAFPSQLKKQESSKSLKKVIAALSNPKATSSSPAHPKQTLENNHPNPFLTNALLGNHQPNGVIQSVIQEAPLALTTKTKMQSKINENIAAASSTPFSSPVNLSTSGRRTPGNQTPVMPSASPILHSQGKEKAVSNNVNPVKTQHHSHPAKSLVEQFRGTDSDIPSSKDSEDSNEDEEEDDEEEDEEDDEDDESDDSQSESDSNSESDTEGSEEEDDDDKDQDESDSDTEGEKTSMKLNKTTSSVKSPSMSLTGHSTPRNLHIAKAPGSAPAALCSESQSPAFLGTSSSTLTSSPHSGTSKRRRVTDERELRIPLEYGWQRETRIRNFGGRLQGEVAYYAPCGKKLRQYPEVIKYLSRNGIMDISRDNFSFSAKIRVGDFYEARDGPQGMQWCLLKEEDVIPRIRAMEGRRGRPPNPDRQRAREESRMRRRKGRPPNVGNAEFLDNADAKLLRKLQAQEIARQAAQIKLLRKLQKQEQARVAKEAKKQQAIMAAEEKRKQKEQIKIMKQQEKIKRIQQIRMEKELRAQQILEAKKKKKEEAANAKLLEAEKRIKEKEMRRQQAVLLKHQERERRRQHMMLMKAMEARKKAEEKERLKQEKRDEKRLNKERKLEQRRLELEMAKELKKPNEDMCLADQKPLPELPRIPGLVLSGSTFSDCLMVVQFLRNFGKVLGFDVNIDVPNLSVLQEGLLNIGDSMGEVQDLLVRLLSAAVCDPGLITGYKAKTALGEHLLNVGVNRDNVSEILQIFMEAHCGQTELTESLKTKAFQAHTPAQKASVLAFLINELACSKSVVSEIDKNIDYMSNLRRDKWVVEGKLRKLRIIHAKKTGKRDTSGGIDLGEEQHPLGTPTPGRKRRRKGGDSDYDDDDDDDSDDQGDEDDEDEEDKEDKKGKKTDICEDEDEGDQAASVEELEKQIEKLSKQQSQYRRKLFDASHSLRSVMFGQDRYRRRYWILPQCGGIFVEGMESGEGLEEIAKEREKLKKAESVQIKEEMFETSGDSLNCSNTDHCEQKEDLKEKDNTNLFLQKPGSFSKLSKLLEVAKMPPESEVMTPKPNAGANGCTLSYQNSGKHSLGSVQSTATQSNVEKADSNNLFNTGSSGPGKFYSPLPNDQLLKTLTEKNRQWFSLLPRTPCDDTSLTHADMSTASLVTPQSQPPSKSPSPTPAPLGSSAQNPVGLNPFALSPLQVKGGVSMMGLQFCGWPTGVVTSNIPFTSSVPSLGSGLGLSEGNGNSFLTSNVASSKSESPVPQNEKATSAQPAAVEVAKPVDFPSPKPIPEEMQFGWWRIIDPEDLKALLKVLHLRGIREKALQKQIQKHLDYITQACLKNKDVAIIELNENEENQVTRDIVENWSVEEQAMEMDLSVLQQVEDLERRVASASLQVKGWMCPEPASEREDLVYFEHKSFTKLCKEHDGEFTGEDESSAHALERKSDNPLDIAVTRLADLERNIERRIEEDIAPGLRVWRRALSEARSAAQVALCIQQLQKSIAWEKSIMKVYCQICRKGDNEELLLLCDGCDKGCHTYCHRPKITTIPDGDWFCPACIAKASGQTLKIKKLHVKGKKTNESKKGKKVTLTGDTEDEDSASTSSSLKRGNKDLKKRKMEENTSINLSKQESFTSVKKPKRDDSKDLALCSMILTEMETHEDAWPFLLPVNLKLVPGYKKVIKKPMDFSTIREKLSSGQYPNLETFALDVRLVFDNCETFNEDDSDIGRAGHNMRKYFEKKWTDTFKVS
#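 AlphaScreen luminescence quantifies BAZ2B engagement of H3K14Ac peptide; the protein and biotinylated peptide are both at 50 nM final, buffer PBS pH 7.4 with 0.01% Tween-20, all steps at room temperature.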
# HP1b binding inh: blocks HP1-beta chromodomain binding to methylated histone tails; hit rate 0.56% among 390,000; Potency, µM (series often up to 114 µM), for the others: at the highest dose activity change, negative = inhibition, actives largely listed as inhibitors; AID 540317; AlphaScreen HP1-beta / biotin-H3K9me3 peptide binding; further: nearly all actives have a fitted effect of over 70% in size
#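 AlphaScreen: HP1-beta (50 nM) preformed 30 min with biotin-H3(1-18)K9me3 peptide (50 nM) in PBS pH 7.4, 0.01% Tween-20. Compound added for 30 min at RT, then streptavidin donor/nickel chelate acceptor beads (10 ug/mL) for 30 min.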
# GLS inhibitor: inhibitors of human glutaminase (GLS); GLS enzymatic activity, qHTS titration; Potency, µM (doses to about 45.5 µM), for inactives: top-dose activity change, negative = inhibition, most hits filed as inhibitors; AID 624170; O94925; hit rate 0.21% among 410,000; further: on the % scale 0 is the no-effect control and ±100 the full control effect
#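 hKGA in 45 mM KH2PO4 pH 8.2, 0.02% Tween-20 with pin-transferred compounds; 1 mM L-glutamine (stock) plus glutamate oxidase/HRP/Amplex Red coupling added. Fluorescence read initially and after 30 min at RT.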
# JMJD2A Tudor: inhibitors of human JMJD2A Tudor domain | O75164 | AlphaScreen JMJD2A-Tudor / H3K4me3 peptide binding | Potency, µM (doses to about 114 µM), without a hit: at the top dose activity change, negative = inhibition, actives largely listed as inhibitors | hit rate 4.4% among 390,000 | AID 504339; further: on the % scale 0 is the no-effect control and ±100 the full control effect; nearly all actives have a fitted effect of over 50% in size
# G9a inh: blocks human histone lysine methyltransferase G9a; Potency, µM (top dose mostly 102 µM), for the others: at the highest dose activity, negative = inhibition, most hits filed as inhibitors; Q96KQ7; hit rate 8.8% among 350,000; AID 504332; G9a H3K9 monomethylation, AlphaScreen, 2 h; further: on the % scale 0 is the no-effect control and ±100 the full control effect; nearly all actives have a fitted effect of over 75% in size
#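 Using a bead-based AlphaScreen, monomethylated H3K9 product from 2 h room-temperature reactions (G9a 20 nM, peptide 500 nM, SAM 20 uM) was detected with 0.5 ug/mL rabbit anti-H3K9me1 antibody.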
# * = called active by the depositor; ? = inconclusive; / = no result shown; ! = not confirmed by another sample; [ ] = remark or other dose. An excerpt weighted towards active compounds, which were near 10% of everything screened. The call rests on the fitted dose curve; in most records, active means well fitted curve in the direction sought with a large enough effect; inconclusive means small, poorly fitted or top-dose-only effect, or another doubt; inactive means no such curve, though single readings can be large; an effect the other way counts as inactive or inconclusive. Potency means the concentration at half of the fitted maximal effect.
SMILES,BAZ2B block,HP1b binding inh,GLS inhibitor,JMJD2A Tudor,G9a inh
CCCCCNc1nc(N2CCCC2)c2c(c1C#N)CCN(C)C2,?,-39.1%,-16.4%,56.2µM*,50.1µM*
Cc1cc(O)c(CN(C)C)c2c1C(=O)/C(=C/c1ccco1)O2,-21.6%,-9.3%,-23.3%,-25.6%,6.31µM*
C#CCOCCOCCOCCNc1nc(N2CCN(C(=O)[C@H](CCC(=O)O)n3cc([C@@H](N)[C@H](C)CC)nn3)CC2)nc(N2CCN(C(=O)[C@H](CCCCN)n3cc([C@@H](N)CC(N)=O)nn3)CC2)n1,/,-14.3%,-1.1%,5.62µM*,/
CC1C2=C(CC(C)(C)CC2=O)NC2=C1C(=O)CC(C)(C)C2,6.5%,53.6%,5.5%,0.0%,20.9%
CCOC(=O)CSc1ccc2nnc(-c3cccnc3)n2n1,5.7%,60.4%,-8.0%,-6.4%,17.8µM*
CCOC(=O)C1CCN(c2cc3c(cc2NC(=O)c2ccccc2Br)n(C)c(=O)n3C)CC1,50.1µM*,5.2%,20.8%,?,/
COc1c(C)cc(C(O)c2ncc(-c3ccc(C(F)(F)F)cc3)[nH]2)cc1C (centres undefined),/,/,-1.8%,/,/
N#Cc1ccc(OCC(=O)NNC(=S)NC(=O)C2CC2)cc1,/,24.1%,4.4%,28.2µM*,/
CC(C)c1ccc(NC(=O)c2cccn2-c2nnc(N3CCCCC3)s2)cc1,?,-14.4%,-11.1%,-28.2%,-40.9%[59 µM]
CCCN1C(=O)c2cc(C(=O)NC3CCCCCC3)ccc2C1O (centres undefined),-0.5%,16.6%,4.9%,-6.9%,?
COc1ccc(OC)c(CNC(=O)Cn2nc(C)c3nn(-c4ccc(Cl)cc4)c(C)c3c2=O)c1,2.0%,31.6%[57 µM],-0.2%,-1.6%,-19.0%[59 µM]
O=C(Nc1nnc(-c2cccs2)o1)c1ccco1,35.5µM*,44.6%,-4.7%,44.7µM*,10µM*
CCN(CC)CCOC(=O)c1ccc(N/C=C(/C#N)c2nc(-c3ccc4c(c3)OCO4)cs2)cc1,?,31.6µM*,-5.3%,39.8µM*,?
COc1ccc(-n2ncc(C(=O)N3CCOCC3)c2C2CCN(C(=O)OC(C)(C)C)CC2)cc1,-0.9%[57.1 µM],-5.3%,-10.9%,-32.4%,4.7%[59 µM]
CNC(=O)C[C@H]1C(=O)N(c2ccccc2)C[C@@H]1C,/,/,-4.7%,/,/
C[N+](C)(C)CCOP(=O)(O)OP(=O)([O-])OCC1OC(n2ccc(N)nc2=O)[C@H](O)[C@@H]1O (some centres undefined),/,/,-0.9%,/,/
CCOc1ccc(CN2CCNC(=O)C2CC(=O)NCCc2nc(C)c3c(n2)CCC3)cc1 (centres undefined),-6.7%,21.5%,-5.4%,-16.0%,15.0%[12.7 µM]
COC(=O)c1ccc(-n2c(/C=C\c3cccc(Br)c3)nc3ccccc3c2=O)cc1,1.4%,24.6%,-6.3%,-15.3%,8.5%[59 µM]
Cc1ccccc1CN1CCNC(=O)C1CC(=O)N(C)CCC1CCOCC1 (centres undefined),-1.2%,37.8%,-0.8%,-12.4%,23.5%[0.0925 µM]
O=C(NCc1ccccc1Cl)c1cnc2sc(N3CCCCC3)nn2c1=O,3.2%,-15.1%,2.9%,-14.0%,-1.9%[59 µM]
O=C(CCc1ccccc1)NNC(=S)NC(=O)c1ccc(Cl)cc1,8.7%,-20.6%,11.6%,-35.6%,1.58µM*
COCCn1c(C)nnc1SCC(=O)NNC(=O)c1ccc(Cl)cc1,0.4%,20.0%,20.3%,4.3%,50.1µM*
C=CCNc1oc(-c2ccco2)nc1S(=O)(=O)c1ccccc1,-37.4%,12.2%,0.6%,-16.0%,25.1µM*
COc1ccc(OCc2ccc(-c3nc(C#N)c(N4CCC(C)CC4)o3)o2)cc1,3.55µM*,?,-3.5%,?,3.55µM*
C/C(=N\NC(=O)C1CCCN(S(=O)(=O)c2ccccc2)C1)c1ccccn1 (centres undefined),?,46.6%,-5.8%,79.4µM*,51.4%[59 µM]
SMILES,BAZ2B block,HP1b binding inh,GLS inhibitor,JMJD2A Tudor,G9a inh
COc1ccc(OC)c(NC(=O)CSc2cn(CC(=O)N3CCCCCC3)c3ccccc23)c1,-24.0%,23.0%,4.8%,-25.3%,?
O=S(=O)(c1ccc2c(c1)OCCO2)N1CCN(S(=O)(=O)c2ccccc2OC(F)(F)F)CC1,/,/,/,-11.0%,/
C=C(C)C(=O)Nc1cccc(C2=NOC3(C2)C[C@@H](C(N)=O)N(C(=O)C2(C)CC2)C3)c1 (some centres undefined),1.58µM*,2.51µM*,28.2µM*,2.24µM*,?
Cc1cccnc1NC(=S)Nc1ccc(Br)cc1Cl,50.1µM*,?,-15.9%,?,?
Cc1ccccc1CNC(=O)C1CCN(S(=O)(=O)Cc2ccccc2)CC1,2.2%,29.5%,4.3%,4.6%,-38.0%[59 µM]
COc1ccc(NC(=O)c2c(NCc3sccc3C)sc3c2CCCC3)c(OC)c1,?,?,-8.0%,?,14.1µM*
Oc1cc(Br)ccc1C=Nc1ccc(N2CCCCC2)cc1,?,61.0%,26.9%,-21.4%,44.7µM*
COc1cccc(/C=C2\SC(=S)N(CCC(=O)N3CCCCC3)C2=O)c1,-29.7%,9.6%,-7.3%,-19.6%,5.1%
O=C(c1cc(-c2cccs2)on1)N1CCCc2ccccc21,5.1%,42.3%,2.0%,6.2%,-11.6%[59 µM]
COc1cc(OC)cc(C(=O)N[C@H](C(=O)Nc2nc3ccc(S(C)(=O)=O)cc3s2)C(C)C)c1,-13.3%,58.5%,-1.8%,-7.6%,39.8µM*
O=C(O)CN1C(=O)/C(=C\c2cc([N+](=O)[O-])ccc2OCc2ccccc2Cl)SC1=S,50.1µM*,?,?,50.1µM*,35.5µM*
CC1=C(C#N)c2nc(N)c(C#N)c(C)c2/C1=C\c1ccc(OCC(=O)O)c(Cl)c1,50.1µM*,?,77.5%,20µM*,22.4µM*
O=C(CN1CCOCCOCCN(CC(=O)Nc2ccccc2)CCOCC1)Nc1ccccc1,-4.3%,43.4%,6.4%,-5.6%,31.6µM*
O=C(Nc1cccc(C(F)(F)F)c1)c1csc([C@H]2C[C@H](O)[C@@H](CO)O2)n1,/,/,3.3%,/,/
CC(=O)c1ccc(S(=O)(=O)NCC(=O)N2CCN(C/C=C/c3ccccc3)CC2)cc1,-3.9%,5.5%,12.8%,-27.1%,7.94µM*
CC(=O)c1ccc(NC(=O)NC2CC(=O)N(c3ccc4c(c3)OCCO4)C2)cc1 (centres undefined),-9.6%,-4.2%,-2.6%,-17.7%,4.0%
COc1cc(/C=C2\C(=N)N3N=C(S(C)(=O)=O)SC3=NC2=O)ccc1OC(=O)c1cccs1,56.2µM*,30.8%,19.4%,-3.5%,-24.7%
Cc1ccc(S(=O)(=O)N2C[C@H]3C(=O)C[C@@H](c4cccs4)N(S(=O)(=O)c4ccc(C)cc4)[C@H]3C[C@H]2c2ccccc2)cc1,/,/,1.0%,/,/
COc1ccc(OC)c(-n2c(-c3cc(-c4ccco4)[nH]n3)n[nH]c2=S)c1,-2.3%,-6.1%,?,?,0.2%
COc1ccccc1NC(=O)c1ccccc1NS(C)(=O)=O,-4.6%,51.2%,-5.0%,25.9%,-1.5%[12.7 µM]
c1ccc(-c2csc(NC3=NCCCCC3)n2)cc1,-37.6%,24.8%,-3.6%,-9.1%,13.9%[59 µM]
CC(C)c1ccc(CN2CC(C(=O)Nc3ccccc3)CC2=O)cc1 (centres undefined),-4.8%,46.5%,-8.9%,-7.2%,-8.7%
COc1ccc([C@H]2CC(=O)C=C(c3cc(OC)ccc3OC)C2)cc1,-7.3%,29.5%,5.6%,-25.9%,18.1%[2.33 µM]
CN(C)CCC=C1c2ccccc2C=Cc2ccccc21,-20.2%,38.0%,-3.6%,-25.5%,14.1µM*!
CCCCN(CC)CCCNC(=S)Nc1ccc2nc(N3CCN(C)CC3)cc(C)c2c1,-24.7%,18.4%,-6.9%,-17.3%,39.8µM*

# Screens from PubChem BioAssay.
